Results filed as inconclusive are left out. Entries that show only a call come without a potency. A number with no mark means an inactive call. The source made the active and inactive calls. The call rests on the fitted dose curve; in most records, active means well fitted cell-killing curve with a large enough effect in the repeat runs; inconclusive means weak or mixed curves, or effect the other way; inactive means flat fitted curve, though single readings scatter.

A short description of this assay: qHTS assay to identify small molecule antagonists of the androgen receptor (AR) signaling pathway using the MDA cell line in the presence of 0.5 nM R1881 - cell viability counter screen (AID 1259242). Further: nearly all actives have a fitted effect of over 45% in size. As to conditions: MDA-kb2 viability, CellTiter-Fluor protease fluorescence, 16 h; series mostly up to 92.4 µM. The text has this: U.S. Tox21 Program National Center for Advancing Translational Sciences [NCATS] NIH Chemical Genomics Center [NCGC] U.S. Environmental Protection Agency [EPA] National Institutes of Environmental Health Sciences [NIEHS] National Toxicology Program [NTP] U.S. Food and Drug Administration [FDA] Tox21 Assay Overview: Androgen receptor (AR) is an important member of the nuclear receptor family. Its signaling plays a critical role in AR-dependent prostate cancer and other androgen related diseases. Considerable attention has been given in the past decades to develop methods to study and screen for the environmental chemicals that have the potential to interfere with metabolic homeostasis, reproduction, developmental and behavioral functions. Therefore AR binding assay for screening androgen antagonists can be used to identify potential endocrine disruptors. MDA-kb2 cells (from ATCC, deposited by Wilson et al.) were used to screen for AR inhibitors against Tox21 compound libraries. These cells are human breast carcinoma cells that were stably transfected with a luciferase reporter gene under control of the MMTV promoter that contains response elements for both androgen receptor (AR) and glucocorticoid receptor (GR). The current screening for identification of AR inhibitors against Tox21 libraries used lower concentration of (0.5 nM) R1881 as a stimulator. The cytotoxicity of the Tox21 compound libraries against MDA-kb2 cell line was tested by measuring live-cell protease activity using CellTiter-Fluor assay in the same wells.
Tox21 Assay Protocol Summary: MDA-kb2 cells (cells cultured without CO2) were dispensed at 3,000 cells/well in 4 uL of culture medium into white wall/solid-bottom 1536-well plates (Corning Life Sciences, Corning, NY) using a Multidrop Combi (ThermoFisher Scientific, Waltham, MA) dispenser. After the assay plates were incubated at a 37C and 0% CO2 for 5 hr, 23 nL of compounds dissolved in DMSO, positive controls or DMSO only was transferred to the assay plate by a Pintool station (Kalypsys, San Diego, CA). The transfer of compounds was followed by the addition of 1 uL of 0.5 nM (final concentration) agonist (R1881)/culture medium using a Flying Reagent Dispenser (FRD, Aurora Discovery, San Diego, CA). The plates were incubated at 37C and 0% CO2 for 16 hr. For cytotoxicity assay, 1 uL of CellTiter-Fluor reagent (Promega Corporation, Madison, WI) was added to each well using the FRD and after 30 min incubation at 37C and 0% CO2, The fluorescence intensity was measured using ViewLux plate reader (PerkinElmer, Shelton, CT).
A general note: Quantitative high-throughput screening tests each substance at several concentrations.
`CNC(=O)NC`: the Potency result is “inactive”.
Still for that read-out and setting: under `CN(C1CCCCC1)S(=O)(=O)c1ccccc1N` stands “inactive”; under `COCC(=O)Nc1c(I)c(C(=O)NCC(O)CO)c(I)c(C(=O)N(C)CC(O)CO)c1I` (stereo not given), “inactive”.
On the same count and under the same terms, under `CCCCCC1CCCC(=O)O1` (stereo not given) stands “inactive”; under `NS(=O)(=O)c1ccccc1OC(F)(F)F`, “inactive”.
On to `Nc1ccc(S(=O)(=O)NC(=O)c2ccccc2)cc1`, for which the Potency entry is “inactive”.
Regarding `O=c1cc(O)c(Cl)c[nH]1`, the Potency result is “inactive”.
Consider `CC(C)c1ccccc1O`, for which the Potency result is “inactive”.
Regarding `CCCCC(CC)C(=O)OC(C)C` (stereo not given), the Potency entry is “inactive”.
As to `Cc1cccc(NC(=S)N(C)C)c1`, the Potency result was “inactive”.
Consider `O=P(O)(O)OCC(O)CO` (stereo not given), for which the Potency entry was “inactive”.
For the compound `Nc1c(NC/C=C\COc2cc(CN3CCCCC3)ccn2)c(=O)c1=O`, the viability change, negative = cytotoxic is -4.94% [at 19 µM].
`c1ccc(CNc2ncnc3nc[nH]c23)cc1`: the Potency entry was “inactive”.
Regarding `CCOC(=O)CC(CC(=O)OCC)(OC(C)=O)C(=O)OCC`, the Potency result is “inactive”.
Consider `COc1ccc(NS(=O)(=O)c2ccc(N)cc2)nn1`, for which the Potency result was “inactive”.
The same measure, in the same setting: the same measure for `O=C1OC(=O)c2cc(Oc3ccc4c(c3)C(=O)OC4=O)ccc21`: “inactive”.
With `C[Si]1(C)N[Si](C)(C)N[Si](C)(C)N1`, the Potency result is “inactive”.
On to `CC(C)COC(=O)CC(C(=O)OCC(C)C)S(=O)(=O)O` (stereo not given), for which the Potency entry is “inactive”.
The same measure, in the same setting: the same measure for `CC(=O)OCCCc1ccccc1`: “inactive”; for `Cc1cc(C)cc([N+](=O)[O-])c1`: “inactive”.
As for `COC(=O)CCC(=O)O`, the Potency entry is “inactive”.
With `CCNC(=O)NCCCOc1cccc(CN2CCCCC2)c1`, the Potency entry is “inactive”.
On to `CCOC(=O)OCC/C(SC(=O)OCC)=C(\C)N(C=O)Cc1cnc(C)nc1N`, for which the Potency entry is “inactive”.
Take `Cc1ccc(C(=O)C(=O)O)cc1C`: the Potency entry is “inactive”.
As to `C/C=C(\C)C(=O)OCC/C=C\CC`, the Potency entry was “inactive”.
For the compound `CC(C)(C)NCCO`, the Potency result was “inactive”.
Regarding `C=CCOc1cc(Cl)ccc1C(=O)NCCN(CC)CC`, the Potency entry is “inactive”.
For the compound `O=C1CC[C@H](C(=O)N2CCCCC2)N1`, the Potency result was “inactive”.
Still for that read-out and setting: the same measure for `CC(C)(c1ccc(Oc2ccc3c(c2)C(=O)OC3=O)cc1)c1ccc(Oc2ccc3c(c2)C(=O)OC3=O)cc1`: “inactive”; for `CNCc1ccccc1`: “inactive”; for `O=C(O)c1c(Cl)ccc(Cl)c1Cl`: “inactive”.
Consider `CC(=O)OC(C)c1ccccc1` (stereo not given), for which the Potency entry is “inactive”.
In the case of `CC(=O)OC(C(=O)c1ccccc1)c1ccccc1` (stereo not given), the Potency result was “inactive”.
As to `CN[C@@H]1[C@@H](O)[C@@H](O[C@@H]2[C@H](O)[C@H](O[C@H]3OC(CN)=CC[C@H]3N)[C@@H](N)C[C@H]2N)OCC1(C)O` (stereo not given in full), the Potency entry was “inactive”.
With `COc1ccc(OC)c(NC(=O)CC(C)=O)c1`, the Potency result was “inactive”.
As to `C=C(C)[C@@H]1CC[C@@H](C)C[C@@H]1O`, the Potency result was “inactive”.
Turning to `COc1cc2c(Nc3ccc(Br)cc3F)ncnc2cc1OCC1CCN(C)CC1`, the Potency entry is “inactive”.
As for `CCOC(=O)CC#N`, the Potency entry is “inactive”.
As for `CCCCC(=O)N(C)C`, the Potency entry is “inactive”.
For the compound `CCN(CCO)c1cccc(C)c1`, the Potency entry was “inactive”.

The record behind these values is PubChem BioAssay (Tox21).
